# A selection: hits, their analogues and other compounds. The true share with any hit is near 17%.
# DT40 TDP1 CPT: growth inhibition of DT40 Tdp1-/-;hTDP1 cells with camptothecin (screen for TDP1 inhibitors). chicken DT40 Tdp1-/-;hTDP1 cells + 20 nM CPT, ATP luminescence, 48 h. Potency, µM (top dose mostly 46.2 µM), for the others: at the top dose activity change, negative = growth inhibition, usual class: inhibitors. 420,000 compounds, 12% hits. AID 686979; also: % is scaled to controls: 0 for no effect and ±100 for the full control effect; nearly all actives have a fitted effect of over 55% in size
#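 Chicken DT40 Tdp1-/- cells complemented with human TDP1, 400 cells/well, exposed to compounds plus 20 nM camptothecin for at least 48 h at 37 C; viability read as ATP content by CellTiter-Glo luminescence.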
# TDP1 cell noCPT: qHTS for Inhibitors of human tyrosyl-DNA phosphodiesterase 1 (TDP1): qHTS in cells in absence of CPT; DT40 Tdp1-/- hTDP1 cells, no CPT, ATP luminescence, 48 h; Potency, µM (series often up to 46.2 µM), without a hit: at the top dose activity change, negative = growth inhibition, actives largely listed as inhibitors; 420,000 compounds, 15% hits; AID 686978, 2013; also: % is scaled to controls: 0 for no effect and ±100 for the full control effect; nearly all actives have a fitted effect of over 55% in size
#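 DT40 Tdp1-/-;hTDP1 cells, no CPT (DMSO vehicle only), 400 cells/well; compounds pin-transferred; ≥48 hr, 37 °C; CellTiter-Glo 30 min RT dark, luminescence read.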
# ATXN viability: cell viability loss in ATXN counter-screen; S2 cells (HEK-293 line with an ATXN2-luciferase reporter) viability, CellTiter-Fluor protease fluorescence, 24 h; Potency, µM (titrated, usually from 56.7 µM), most hits filed as cytotoxic; 400,000 compounds, 0.49% hits; AID 651635; also: nearly all actives have a fitted effect of over 40% in size
# HepG2 viability: HepG2 cytotoxicity, counter-screen for TGF-b inhibitors; Potency, µM (titrated, usually from 46.1 µM), inactives show top-dose activity change, negative = cytotoxicity, hits mostly cytotoxic; HepG2 CAGA-GFP viability, ATP luminescence, 18 h; 410,000 compounds, 0.76% hits
#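 HepG2 CAGA-GFP cells (1000/well, DMEM with 1% FBS) received compound, then TGF-beta at 500 pg/mL final, and were incubated 18 hours at 37 degrees C. Viability was read by CellTiter-Glo luminescence. Media-only wells were set as complete cell-killing and DMSO as no toxicity.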
# TGFb inhibitor: inhibitors of TGF-b signaling; HepG2 CAGA-GFP TGF-b/SMAD3 reporter, GFP fluorescence, 18 h; TGF-beta stimulated, 500 pg/mL final; Potency, µM (titrated, usually from 46.1 µM), for inactives: at the top dose activity, negative = inhibition, hits mostly inhibitors; 410,000 compounds, 1.2% hits; AID 588855; also: % is scaled to controls: 0 for no effect and ±100 for the full control effect; nearly all actives have a fitted effect of over 65% in size
#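 Per well, imaged GFP fluorescence of HEPG2 CAGA-GFP cells gives the signal; cells get compound, then TGF-beta (500 pg/mL final), 18 h at 37 degrees C; %Activity versus -TGF-beta and +DMSO controls.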
# ATXN2 expr inh: inhibitors of ATXN2 expression. HEK-293 ATXN2-luciferase reporter, luminescence, 24 h. 360,000 compounds, 0.72% hits. Potency, µM (titrated, usually from 57 µM), inactives show at the top dose activity change, negative = inhibition, hits mostly inhibitors. AID 1745845; also: % is scaled to controls: 0 for no effect and ±100 for the full control effect; nearly all actives have a fitted effect of over 55% in size
#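 ATXN2-luciferase reporter cells (luciferase flanked by upstream and downstream ATXN2 gene portions) were treated 24 h at 37 °C with compounds at up to 57 uM. SteadyGlo luminescence gave expression; GF-AFC fluorescence gave viability.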
# Active calls of the source: *; i = inactive; ? = inconclusive; / = not tested or not shown; ! = a repeat was not active; [ ] = dose if it differs, or a comment. Calls follow the shape of the dose curve; as a rule, active = well fitted curve in the direction sought with a large enough effect; inconclusive = small, poorly fitted or top-dose-only effect, or another doubt; inactive = no such curve, though single readings can be large; an effect the other way counts as inactive or inconclusive. Potency is read from the fitted curve at half-maximal effect.
SMILES,DT40 TDP1 CPT,TDP1 cell noCPT,ATXN viability,HepG2 viability,TGFb inhibitor,ATXN2 expr inh
O=C(c1ccc2c(c1)N(Cc1ccccc1F)C(=O)c1ccccc1S2=O)N1CCOCC1 (stereo not given),-8%,-3%,i,2%,-2%,1%
Cc1cccc(NC(=O)Cn2c(=O)n(CCc3ccccc3)c(=O)c3sc4ccccc4c32)c1,16µM*,23µM*,/,-17%,-28%,/
COc1cccc(/C=N/NC(=O)c2cc(-c3cccn3C)n[nH]2)c1O,5.8µM*,6.5µM*,?,-26%,1%,?
CC(=O)Oc1ccc2c(c1)CC[C@@H]1[C@@H]2CC[C@]2(C)[C@@H](O)CC[C@@H]12,?,?,?,/,/,-9%
O=c1c2ccccc2oc2cc(-c3ccc4[nH]ccc4c3)ccc12,1.8µM*,2.1µM*,?,-39%,?,75%
Cc1ccc(-n2ncc3c(N4CCC5(CC4)OCCO5)ncnc32)c(C)c1,12µM*,15µM*,?,-31%,-28%,?
Cc1ccc2c(c1)C(=O)C(=O)N2c1ccc(Cl)cc1,?,?,i,-39%,?,-1%
CC1CCN(S(=O)(=O)c2ccc3c(c2)c(=O)c(C(=O)NCc2ccco2)cn3C)CC1,21µM*,21µM*,i,-55%,-2%,-15%
COc1cc2sc3ccc(-c4ccc5[nH]ccc5c4)cc3c(=O)c2cc1OC,5.8µM*,5.8µM*,i,-1%,-14%,66%
CCOc1cccc(-c2ccc3nncn3c2)c1,5%,-27%,i,-3%,23%,14%
CC(C)(C)OC(=O)C[C@H]1C/C=C\C[C@@H](CC(=O)N(CCO)Cc2ccccc2)C(=O)N[C@H](Cc2c[nH]c3ccccc23)COC1=O,?,18µM*,?,-1%,-28%,-23%
COc1ccc(S(=O)(=O)N2CCC[C@H]2C(=O)N2CCC[C@H]2C(=O)NCc2ccncc2)cc1C,-35%,-34%,i,/,/,3%
CC(=O)Nc1cc(C(=O)NCc2ccc(C)cc2)ccc1Sc1ccc(C)cc1,16µM*,23µM*,/,-17%,0%,/
NC(=O)CC(NC(=O)c1ccccc1)c1ccc(N2CCCCCCC2)c([N+](=O)[O-])c1 (stereo not given),8.2µM*,9.2µM*,i,-22%,-16%,-7%
CCOC(=O)[C@]12CCC=C1N(Cc1ccc(Cl)cc1Cl)C(=O)[C@H](CC(=O)NCCCOC)C2,?,16µM*,i,/,/,-6%
N/C(=N\c1nc2c(c(=O)[nH]1)CCC2)Nc1cccc2ccccc12,?,?,i,-2%,7%,-17%
Cc1cccc(C)c1-n1nnnc1C(c1cccc2ccccc12)N1CCN(C/C=C/c2ccccc2)CC1 (stereo not given),4.6µM*,5.8µM*,i,2%,-27%,13%
COC(=O)[C@]12CCCCC=C1N(Cc1ccco1)C(=O)[C@H](CC(=O)N1CCN(C(=O)c3ccco3)CC1)C2,-29%,?,i,/,/,5%
COc1ccccc1-c1cccc([C@@H]2C[C@H]3[C@H](CON3C)CN2C(=O)C(C)(C)C)c1,2%,1%,i,-1%,-19%,4%
COCCOC(=O)C1=C(C)NC(C)=C(C(=O)OC(C)C)C1c1cccc([N+](=O)[O-])c1 (stereo not given),?,15µM*!,?,-5%,-19%,?
COc1ccc(Cc2c(-c3ccc(Cl)cc3)nc3cc(C)c(Br)c(C)n23)c(C)c1,?,?,i,/,/,23%
Cc1ccc(-n2c(N)c(C(N)=O)sc2=S)c(C)c1,?,26µM*,i,-1%,?,-5%

# Screens from PubChem BioAssay.
